This note sets out measurements from PubChem BioAssay AID1508600 (Functional Genomics Laboratory (NCATS/FGL), 2020).

The whole screen tested about 53,000 sequences, of which about 3,700 (7%) were called active. The full list was thinned out, with actives kept by preference. A number with no mark means an inactive call.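 The calls were made as follows: active = gene knockdowns whose robust z-score for IL-1 alpha signal is at least 2 or at most -2, so actives lie on both sides; inactive = the rest.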

A short description of the assay: Components of the Cytosolic LPS Sensing Pathway: Gene Identification via Genome-wide siRNA Screen.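 Also: robust z of the log signal after scaling to non-targeting control siRNA wells of the plate.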 Particulars: RAW264.7 macrophages, IL-1a HTRF, actives lie on both sides, screened at 100 nM (by protocol), cells primed 5 h with Pam3CSK4 first. The method in brief:
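IL-1a HTRF of supernatants after 24 hour LipidA transfection of Pam3CSK4-primed (5 hours) RAW264.7 cells, 48h post-siRNA transfection (100 nM). Scores: percent of plate negative-control median, then log-based robust z-score.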
Background: In TR-FRET formats the signal depends on donor and acceptor labels being close together.
Turning to GGCUACCAAGGCAGUUUCCTT against Glis1, the z-score is -1.35.

GCCAAGCAUAAUCUAAUGATT against Prpf4b: the z-score was 0.851.

Consider GGGUUCCUCAGAGACUGAGTT against Esrra, for which the z-score is 1.57.

Take GGCCCGAAACAAGAAAUCCTT against Ikbke: the z-score is 0.957.

On to CGAUUGUCGGGUUUUGUUUTT against Nutf2, for which the z-score is -2.53 (active).

For the sequence CCAUUGGAUUGGAACUGGATT against Dhx57, the z-score is -0.288.

On to GGACUGAAGGAUGCCUCAATT against Cngb1, for which the z-score was 0.78.

Regarding GCUUAGUUUAUGAGAAUGCTT against Ptprh, the z-score is -0.791.

Turning to CCCUUCUCACUAACAUACATT against Dach1, the z-score is 1.18.

Turning to GGGUUUGUUAAGUCCUGUGTT against Gsdmc, the z-score is -2.09 (active).

GUUUGUCUAGCUUCAGAUGTT against Rims4: the z-score was 1.78.

For GGCACGUCUGGACAACAUCTT against Cd22, the z-score is -0.707.

As for GGACUCCUUCCACCACAAUTT against Aifm2, the z-score was -0.2.

Take GUUACUACAACAGCUACUATT against Krtap19-4: the z-score is -2.37 (active).

As to GGAGUAUGUGGAAUGUCUATT against Creb3l1, the z-score was -0.903.

For ACUUCACGAUGGAAAAAUUTT against Gm9732, the z-score is -1.63.

CGCAUGAUAACUAGAGAAUTT against Slitrk3: the z-score is -0.269.

In the case of CAAUGACAGCAGAUGACGUTT against Crabp2, the z-score is 0.0834.

Take GCAAGUCCUACAAUACAACTT against Tk1: the z-score was 5.5 (active).

For the sequence CGAACCCUAGCGGAAAUUGTT against Nono, the z-score was -1.54.

In the case of GGUCUUCCAAGAAAAAGGCTT against a, the z-score is 1.07.

Regarding CCAUUGAAAAACUGGACAGTT against Olfr1463, the z-score is 3.26 (active).

For the sequence GGCCCAGGAUAUUUUAGUUTT against Atg9b, the z-score was -0.553.

Consider GGACUUAGACAUCCACCUCTT against Llcfc1, for which the z-score is -1.64.

GGAUUAGUGCAGGAAUCAATT against Rel: the z-score is 0.922.

As to GGUGCAUGUCUUCAUCCACTT against Rnase12, the z-score is 3.04 (active).

As to GGGCGUGAUUUAUUUCUACTT against Mfsd6l, the z-score was 1.45.

Consider GCCACUGUACCUUAUUGGUTT against Msrb1, for which the z-score was 0.331.

With “UGAGUUGUUUCCAGCUAAATT against Uts2b”, the z-score was -0.506.

Consider GGAAUUAGAGACUGCGGAATT against Zfp821, for which the z-score is 0.422.

Regarding GGACCCAGCUCCUGUACAUTT against Ypel3, the z-score is 2.31 (active).

Consider GGAAGUUAUUGCCAGCGAGTT against Fbxo5, for which the z-score is -0.418.

On to “GGUCAACAUUAAAAUACUGTT against Map2k4”, for which the z-score is -0.0649.

As to GAUUAAUAGUGGUUUCUGATT against Olfr1219, the z-score is -0.219.

Regarding GGGUGAUAAAUGUUUGAAUTT against Vmn1r45, the z-score was 0.338.

GGAAUUCUGACGUGAAGAATT against Olfr13: the z-score is -0.987.

As to GGAGAUUCAGAUCAAAGAGTT against Scyl1, the z-score was -0.182.

For the sequence GGACAAUGUUGAAUCCUGUTT against Rrp15, the z-score was -0.155.

GGUUGGUAGGAUGGACAAGTT against Rab11b: the z-score is 2.45 (active).

Take CCUGGAUGCAGGUUAAGCUTT against Dppa5a: the z-score was -0.817.

Take GGCAGUAGCCAGAAGGCAUTT against Rnf215: the z-score was 0.373.

On to GGAUUCGGACUUCAUAAUCTT against Dpp10, for which the z-score was 0.256.

On to GGAUUUAGGCUACUUUUUCTT against Art4, for which the z-score is -0.387.

As for GGACAAGAAGAAAGAAAAGTT against Tmbim6, the z-score was -1.07.

UUCCCACUCUGACUAUUUUTT against Olfr970: the z-score was -0.0332.

GCAUGCAAAUCUCCUCUAATT against Sema3b: the z-score is -0.116.

In the case of GCUGGUGAGUCACUGAUGATT against Med22, the z-score is 1.32.

On to CCUUCUAGAUGUCUUAAGATT against Zfp41, for which the z-score is -0.244.

As to GGUGUACAGAUCUGUCUGGTT against Dkk1, the z-score was 2.33 (active).

Regarding GUAUGUUUGGGCUUAGCCUTT against Olfr1348, the z-score was -1.21.

As for “GGUUGCUCAGAUUCAGAAUTT against Isy1”, the z-score was -1.53.

For the sequence GGUCUCUGUACUUUGACUGTT against Cldn19, the z-score is -1.2.

As for CCAAGGACACUAUACAAAUTT against Fank1, the z-score is 0.957.

As to GGAACAUUGACCAGAUAGUTT against Ankrd44, the z-score is -1.44.

With GCAUUCAGGACCUGUGGCUTT against Olfr890, the z-score was -2.33 (active).

With GCUGGGCUUCAACGAUUACTT against Efna4, the z-score was 1.3.

For GGUUAGAGAUCUUUUGAAATT against St14, the z-score is -0.333.

With GGAAACAGAGCAAGGAAAATT against Gas7, the z-score is 0.613.

As to CCAAUUUCCUUUCAGACUGTT against Cxxc4, the z-score is -1.2.

Consider GGAUCUGCAUUUCACUAUUTT against Pi4ka, for which the z-score is 0.818.

As for CCCAAGAAACUUCGCUUCCTT against Ehmt1, the z-score was -0.551.

In the case of CGAAACUUACCAGGAGUCGTT against Ttyh2, the z-score is -2.31 (active).

For GGGAAGGAUGACCUAACAATT against Gpatch4, the z-score was -0.839.

In the case of GGCAAAUUCUGGAUCUGCUTT against Marf1, the z-score was -0.267.

As for GGAUUUUGAUCUAAUGAGATT against Zfp354c, the z-score is 0.366.

In the case of GGACAAAAAAAUAGAAGGATT against Rrbp1, the z-score is 0.344.

Turning to GGUUGAUGGGUAAUAAACUTT against Nfatc4, the z-score was -2.16 (active).

Consider GGUCUUAAUCUCAGGAUGATT against Car5a, for which the z-score was -0.294.

For the sequence AUAGUGGAACCCUUUGUACTT against Olfr1195, the z-score was -0.832.

For the sequence CCUCAAGGCAGUUCAUAUUTT against Zfp790, the z-score was -0.334.

Turning to GGUGUGUUCAGGAGUUGAUTT against Col12a1, the z-score was 0.505.

For the sequence GGAAGCAAAAUAAAGAAACTT against Myo1e, the z-score was 0.109.

Turning to GCUCGAGAGUACUGUAGGCTT against Kat8, the z-score is -2.41 (active).

Regarding UUUGCUGUCCUUUCUUUCATT against Olfr122, the z-score was -1.84.

Consider GGUCGUAUGGUGCUCAAGATT against Pira1, for which the z-score is -1.76.

For the sequence GGAUGUAUAGGUUCAGCUGTT against Dph2, the z-score is 0.41.

As to CGGAUUCAGUAUUAGCAAUTT against Ogt, the z-score is -2.4 (active).

Consider GGCUCUCAAUUUUAUUUCUTT against Ncaph2, for which the z-score was 0.894.

Consider GGCGUAACCUAACAUGGGATT against Clec1b, for which the z-score was -1.35.

With “GGCAAUCUCCUUUAAUUGATT against Zfp329”, the z-score is 0.237.

Consider GGAUGCAUGGCUCAAUAUUTT against Olfr1164, for which the z-score is 2.01 (active).

For the sequence GGCUUCUUCACUGAAAUUCTT against 1700074P13Rik, the z-score is -1.1.

On to GGAAACAGAUUUAAAGUGATT against Efcc1, for which the z-score was 1.03.

With GGUGAUGAAAAAGGACAGCTT against Oit1, the z-score was 0.0982.

Turning to GCGGAAGCGUGAAUCCAAATT against Tigd3, the z-score was 3.13 (active).

Consider GGUGACUCCAAGAAUGUGGTT against Wfdc1, for which the z-score was -0.703.

For the sequence GGUGACAGAGAUUUUCGAATT against Tbc1d22a, the z-score was 0.931.

Consider GCGAUUAACGGAUCGUACCTT against Letmd1, for which the z-score is 0.192.

Turning to GGACUUCUUGGACCUACUUTT against F5, the z-score is -1.55.

As for GCGAGCUAUUCUUCCUUGUTT against Eif4a1, the z-score is -2.13 (active).

In the case of GCUAGAGUACAGCAAGCUGTT against Aifm3, the z-score is 1.21.

For GACCUUUCUCUUCUUGGCUTT against Olfr434, the z-score is -2.1 (active).

As to GCUACAGCUUCAAUUAAAUTT against Birc6, the z-score was 0.135.

With GGAAUCUCACCAAUCCAAATT against Rab14, the z-score is -0.364.

In the case of GGAACAGGACAAUGACAGUTT against Gzme, the z-score was 1.43.

Regarding GGUGCUACCUCUAGAUAUUTT against Utp3, the z-score is 1.96.

“GGUUCUUUUUACUCAGUGGTT against Ankhd1”: the z-score is -2.53 (active).

Regarding CAACUCUCUUGCUCAGACATT against Olfr814, the z-score was -0.268.

As to AUGUGGCAAAACCUUUGCATT against Zfp960, the z-score was 0.615.

Turning to GCAGAGUCACCUUACUAACTT against Fam122b, the z-score was -0.0407.

With GCGCACAAAAAACAUGAUATT against Plaat5, the z-score is 0.211.

Turning to GUUUUGUUUCAGAGCAGAATT against Olfr900, the z-score is -0.134.

In the case of GGAAGAGAGAUUCCUAUAGTT against Sec11a, the z-score is -2.03 (active).

For GGAUUCCUGAUUUCUUCAUTT against Snip1, the z-score is 0.915.

Regarding GGACAAAGUCUAGAAACUATT against Lrrc2, the z-score was 0.26.

In the case of GGUGAUGGUGAACAAGAAATT against Lgals9, the z-score is -0.811.

ACAUACCAGUCUCUGUACCTT against Pigu: the z-score was -1.56.

Turning to GGACUUGACCUCAAGGGAATT against Sox6, the z-score was 2.35 (active).
